For 29 molecules, outcome and AC50 results are on record in PubChem BioAssay (EPA / NIEHS).

The target of assay [1] is Nuclear respiratory factor 1 (Homo sapiens) (UniProt Q16656). Put plainly: ATG_NRF1_CIS: Attagene CIS-FACTORIAL HepG2 Assay for human Nuclear Respiratory Factor 1 (NRF1) Orphan Gene (AID 2282987). Particulars: HepG2 NRF1 cis-element reporter, Attagene multiplex; actives raise or lower the signal. In a few lines:
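Using DMSO as baseline, gain- or loss-of-signal was fitted for reporter mRNA levels in HepG2 cells transiently transfected with cis-regulated reporter units. Samples were taken 24 h after dosing and read by RT-PCR with capillary electrophoresis.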

Assay [2] can be described thus: ATG_NFI_CIS: Attagene CIS-FACTORIAL HepG2 Assay for human Nuclear Factor I (NFI) (AID 2282989). As to conditions: HepG2 cis-regulatory reporter, NFI response element transcription; actives raise or lower the signal. Summed up:
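After transient transfection of HepG2 with cis-promoter reporter constructs and 24 h dosing, RNA is reverse-transcribed, amplified, 6-FAM end-labelled and HpaI-digested before capillary analysis. Bidirectional curve fitting against DMSO.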

In assay [3] the target is Myc proto-oncogene protein (Homo sapiens) (UniProt P01106). The assay is described as follows: ATG_Myc_CIS: Attagene CIS-FACTORIAL HepG2 Assay for human Myelocytomatosis (Myc) Proto-Oncogene Transcription Factor (AID 2282990). Particulars: HepG2, Attagene cis-reporter transcription factor activity; actives raise or lower the signal. Summed up: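 Cells of the HepG2 human liver line bear multiple cis-driven reporter transcription units. Reporter mRNA after 24 h exposure is reverse-transcribed, amplified, labelled and resolved by capillary electrophoresis, with gain- or loss-of-signal fitting relative to DMSO.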

Assay [4] in a line: ATG_NF_kB_CIS: Attagene CIS-FACTORIAL HepG2 Assay for human Nuclear Factor Kappa B (NF-kB) (AID 2282991). Particulars: HepG2 Attagene cis-factorial NF-kB reporter mRNA; actives raise or lower the signal. In a few lines:
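Endpoint from a 52-component multiplexed HepG2 reporter panel: cis-regulated transcription units transiently transfected, 24 h dosing, reporter mRNA quantified by RT-PCR and capillary electrophoresis, scored as increase or decrease against DMSO.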

Assay [5] can be described thus: ATG_NRF2_ARE_CIS: Attagene CIS-FACTORIAL HepG2 Assay for human Nuclear Factor Erythroid 2 Related Factor 2 (NFR2) response to Antioxidant Response Elements (ARE) (AID 2282992). Particulars: HepG2 Attagene ARE/NRF2 reporter, transcription factor activity; actives raise or lower the signal. Summed up:
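Multiplexed reporter mRNA profiling in HepG2 after a 24 h chemical exposure. Curves fitted in both directions relative to DMSO negative control.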

Assay [6] is described as follows: ATG_Oct_MLP_CIS: Attagene CIS-FACTORIAL HepG2 Assay for human Octamer-Binding Transcription Factor (Oct) (AID 2282993). As to conditions: HepG2 Attagene cis-factorial Oct reporter, mRNA; actives raise or lower the signal. In a few lines:
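Cells of the HepG2 line express promoter-controlled reporter sequences whose mRNA levels, after 24 h treatment, are measured by RT-PCR and capillary electrophoresis. Increases and decreases are scored relative to DMSO.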

In assay [7] the target is Cellular tumor antigen p53 (Homo sapiens) (UniProt P04637). The assay is described as follows: ATG_p53_CIS: Attagene CIS-FACTORIAL HepG2 Assay for human p53 Transcription Factor (AID 2282994). Particulars: HepG2 p53 cis-element reporter, Attagene mRNA; actives raise or lower the signal. Summed up:
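Multiplexed reporter mRNA assay in human HepG2 liver cells; cis-regulated units report endogenous factor activity. Values come from bidirectional curve fitting against DMSO negative control after 24 h treatment.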

The nature of assay [8]: BSK_3C_TissueFactor: BioMAP Diversity Plus: 3C Assay for Tissue Factor Biomarker Activity (AID 2282997). As to conditions: BioMAP 3C HUVEC, tissue factor biomarker readout; actives raise or lower the signal. In a few lines:
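HUVEC were treated 24 h, then surface tissue factor measured by ELISA and fitted bidirectionally against DMSO. Parallel SRB total-protein staining assessed overt cytotoxicity at the same time point.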

The nature of assay [9]: BSK_3C_uPAR: BioMAP Diversity Plus: 3C Assay for Urokinase-type plasminogen activator receptor (uPAR) Biomarker Activity (AID 2282998). As to conditions: BioMAP 3C HUVEC, uPAR biomarker ELISA; actives raise or lower the signal. Summed up: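 Endothelial primary cells of human umbilical vein origin received test chemical; 24 h later uPAR was assayed by ELISA. Fitting was bidirectional, DMSO as negative control.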

A short description of assay [10]: BSK_3C_VCAM1: BioMAP Diversity Plus: 3C Assay for Vascular cell adhesion molecule 1 (VCAM1) Biomarker Activity (AID 2282999). As to conditions: BioMAP 3C HUVEC, VCAM1 ELISA, cytokine-stimulated; actives raise or lower the signal. Summed up:
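Endothelial cells from human umbilical vein are treated with test chemical. At 24 h, VCAM-1 is measured by ELISA, and responses in either direction are fitted relative to DMSO.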

Where “and” joins values, the source holds several entries; their conditions need not be identical. Equal values may be shown once. The source holds several records for some structures; these can differ, active in one and inactive in another. Calls of active or inactive are those of the source. Rule for the calls: active = hit-call score of the fitted dose curve at least 0.9, where 1 is the maximum; inactive = score below 0.9.

Chain of Cellular tumor antigen p53 (Homo sapiens) (P04637 whole entry, looked up): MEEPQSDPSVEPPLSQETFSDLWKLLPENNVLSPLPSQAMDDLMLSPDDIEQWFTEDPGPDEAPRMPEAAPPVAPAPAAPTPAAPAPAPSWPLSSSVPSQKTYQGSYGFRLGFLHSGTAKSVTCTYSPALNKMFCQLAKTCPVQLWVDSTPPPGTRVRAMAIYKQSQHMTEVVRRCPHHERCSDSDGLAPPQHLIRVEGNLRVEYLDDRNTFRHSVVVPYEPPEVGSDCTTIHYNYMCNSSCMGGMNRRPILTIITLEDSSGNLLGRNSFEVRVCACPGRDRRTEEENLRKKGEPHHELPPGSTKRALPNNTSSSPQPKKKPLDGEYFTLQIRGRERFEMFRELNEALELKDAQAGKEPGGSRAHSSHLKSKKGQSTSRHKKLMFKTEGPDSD
Chain of Nuclear respiratory factor 1 (Homo sapiens) (Q16656 whole entry, looked up): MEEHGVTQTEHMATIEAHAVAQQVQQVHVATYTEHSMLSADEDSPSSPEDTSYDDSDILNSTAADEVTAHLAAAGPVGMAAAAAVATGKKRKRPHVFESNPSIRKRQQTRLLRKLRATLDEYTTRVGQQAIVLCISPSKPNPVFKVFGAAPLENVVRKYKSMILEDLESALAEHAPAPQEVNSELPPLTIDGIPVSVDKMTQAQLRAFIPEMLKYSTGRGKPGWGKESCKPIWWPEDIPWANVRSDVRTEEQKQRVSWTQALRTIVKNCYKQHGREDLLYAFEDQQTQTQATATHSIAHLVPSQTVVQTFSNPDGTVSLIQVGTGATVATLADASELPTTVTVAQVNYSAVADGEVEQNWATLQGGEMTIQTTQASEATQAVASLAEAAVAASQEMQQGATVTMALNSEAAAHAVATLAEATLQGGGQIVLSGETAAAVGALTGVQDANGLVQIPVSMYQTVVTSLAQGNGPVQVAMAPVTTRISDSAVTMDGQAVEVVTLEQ
Chain of Myc proto-oncogene protein (Homo sapiens) (P01106 whole entry, looked up): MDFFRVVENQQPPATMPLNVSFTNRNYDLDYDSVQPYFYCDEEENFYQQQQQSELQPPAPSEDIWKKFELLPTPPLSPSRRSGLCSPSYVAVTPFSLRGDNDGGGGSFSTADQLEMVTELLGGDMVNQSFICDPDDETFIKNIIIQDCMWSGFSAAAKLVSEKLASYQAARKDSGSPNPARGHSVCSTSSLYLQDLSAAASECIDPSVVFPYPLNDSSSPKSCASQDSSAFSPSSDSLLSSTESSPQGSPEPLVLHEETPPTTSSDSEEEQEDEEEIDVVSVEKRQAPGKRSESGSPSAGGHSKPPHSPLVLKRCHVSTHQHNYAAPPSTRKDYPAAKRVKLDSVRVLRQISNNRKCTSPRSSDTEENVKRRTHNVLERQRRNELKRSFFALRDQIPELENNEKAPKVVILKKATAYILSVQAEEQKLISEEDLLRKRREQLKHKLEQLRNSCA

For the molecule `OC[C@H]1O[C@@H](O[C@H]2[C@H](O)[C@@H](O)[C@H](O)O[C@@H]2CO)[C@H](O)[C@@H](O)[C@H]1O`, the result in assay [1], in assay [2], in assay [3], in [4], in assay [5] and in [6] was inactive. The molecule was called inactive in assay [7].

For `CCC(CC)CO`, the outcome in [1], in assay [2], in assay [3], in assay [4], in assay [5] and in [6] was inactive.

On to `O=C(c1ccc(OCCN2CCCCC2)cc1)c1c(-c2ccc(O)cc2)sc2cc(O)ccc12`, for which the concentration at half-maximal activity (AC50) is 19.6 µM (active) and 17.7 µM (active) in assay [1]; 8.99 µM (active) and 16.7 µM (active) in [2]; 6.44 µM (active) [middle of 4 runs] in assay [5]; 8.87 µM (active) [middle of 4 runs] in [6]; 9.07 µM (active) and 14.9 µM (active) and 15.1 µM (active) in assay [7]; 34.6 µM (active) in assay [8]. For the same molecule, the AC50 in [9] was 22.3 µM (active); in assay [10] it was 35.4 µM (active). Moreover, the result in assay [1], in assay [2], in [3], in [4], in assay [5] and in [6] was inactive. Also, the molecule was classed as inactive in assay [7].

Take `CCCCCCCCCCCCN1CCOCC1`: the AC50 in [1] was 59.8 µM (active); in assay [5], 33.4 µM (active); in assay [6], 45.4 µM (active). In addition, the call in assay [2], in assay [3], in assay [4] and in assay [7] was inactive.

As for `Cc1cccc(O)c1`, the result in [1], in [2], in assay [3], in assay [4], in assay [5] and in [6] was inactive. Further, the outcome in [7] was inactive.

Regarding `CC(CCO)CC(C)(C)C` (stereo not given), the molecule was classed as inactive in assay [1], in assay [2], in assay [3], in [4], in [5] and in [6]. For the same molecule, in [7], the result was inactive.

For `Cc1ccc(C(C)(C)O)cc1`, the result in [1], in assay [2], in [3], in assay [4], in assay [5] and in assay [6] was inactive. Moreover, in assay [7], the call was inactive.

On to `CC(C)Cc1ccccc1`, for which the result in assay [1], in assay [2], in [3], in [4], in assay [5] and in assay [6] was inactive. Further, in assay [7], the call was inactive.

`CCCCCCCCCCCCCCCCCC(=O)OCCCCCCCCCCCCCC(C)C`: the outcome in [1], in assay [2], in assay [3], in assay [4], in [5] and in [6] was inactive. For the same molecule, the outcome in [7] was inactive.

For `Cc1cc(N)n(-c2ccccc2)n1`, the molecule was classed as inactive in assay [1], in assay [2], in assay [3], in [4], in assay [5] and in assay [6]. Further, the outcome in [7] was inactive.

Regarding `FC(F)(F)c1ccc(Cl)c(Cl)c1`, the outcome in assay [1], in assay [2], in assay [3], in [4], in [5] and in assay [6] was inactive. The molecule was classed as inactive in assay [7].

Regarding `c1ccc(Cc2ccccc2)cc1`, the molecule was classed as inactive in [1], in [2], in [3], in [4], in [5] and in assay [6]. The result in [7] was inactive.

In the case of `NCCN1CCNCC1`, the outcome in assay [1], in assay [2], in assay [3], in [4], in assay [5] and in [6] was inactive. Besides, in assay [7], the call was inactive.

As to `C=C/C(C)=C/C/C=C(\C)CCC=C(C)C`, the result in assay [1], in assay [2], in assay [3], in assay [6] and in [7] was inactive. The AC50 was 100 µM (active) in assay [4] and 67.1 µM (active) in assay [5].

Turning to `CCCC(O)C(CC)CO` (stereo not given), the molecule was classed as inactive in assay [1], in [2], in [3], in assay [4], in assay [5] and in assay [6]. In [7], the outcome was inactive.

As for `CCOC(=O)CC1(C)OCC(C)O1` (stereo not given), the outcome in assay [1], in assay [2], in assay [3], in assay [4], in assay [5] and in [6] was inactive. For the same molecule, the result in assay [7] was inactive.

Regarding `CCC(C)COC(=O)CC(C)C` (stereo not given), the outcome in [1], in [2], in assay [3], in assay [4], in [5] and in [6] was inactive. The outcome in assay [7] was inactive.

Regarding `C=C(C)CCCC(C)CCO` (stereo not given), the molecule was classed as inactive in [1], in assay [2], in assay [3], in [4], in assay [6] and in [7]. Besides, in assay [5], the AC50 is 59.7 µM (active).

Regarding `CCCCCCOc1ccc(O)cc1`, the call in assay [1], in assay [2], in assay [3], in assay [4] and in assay [7] was inactive. Besides, the results for the half-maximal activity concentration (AC50) in assay [5] and in assay [6] were 18.7 µM (active) and 33.4 µM (active), respectively.

As to `CC(C)(O)CCc1ccccc1`, the result in [1], in assay [2], in assay [3], in assay [4], in assay [5] and in assay [6] was inactive. Besides, the molecule was called inactive in [7].

As for `NC(=O)c1cnccn1`, the outcome in assay [1], in [2], in assay [3], in [4], in assay [5] and in assay [6] was inactive. In assay [7], the molecule was classed as inactive.

Regarding `O=S(=O)(O)c1cc(S(=O)(=O)O)c2c(N=Nc3ccccc3)c(O)ccc2c1`, the molecule was classed as inactive in assay [1], in assay [2], in assay [3], in assay [4], in assay [5] and in assay [6]. In addition, the result in [7] was inactive.

`CC1(C)CC(N)CC(C)(CN)C1` (stereo not given): the result in [1], in assay [2], in assay [3], in assay [4], in assay [5] and in [6] was inactive. For the same molecule, in [7], the outcome was inactive.

`Cc1cc(O)c(C)c(C)c1O`: the result in assay [1], in [2], in assay [3], in assay [6] and in assay [7] was inactive. For the same molecule, the half-maximal activity concentration (AC50) in assay [4] was 50.7 µM (active); in assay [5], 18.8 µM (active).

For `Brc1cc(Br)cc(Br)c1`, the result in assay [1], in assay [2], in assay [3], in assay [4], in [5] and in [6] was inactive. For the same molecule, the molecule was called inactive in [7].

Consider `CCC(C)(C)C1CCC(OC)CC1` (stereo not given), for which the molecule was called inactive in assay [1], in assay [2], in [3], in [4], in assay [5] and in assay [6]. For the same molecule, in [7], the molecule was called inactive.

For `CC(C)=CC(=O)O`, the result in assay [1], in assay [2], in assay [3], in assay [4], in assay [5] and in assay [6] was inactive. The molecule was classed as inactive in assay [7].

On to `CCC=C(C)C=O`, for which the call in assay [1], in assay [2], in [3], in assay [4], in assay [5] and in assay [6] was inactive. Besides, the molecule was classed as inactive in assay [7].

For `CCOC(=O)C(=O)OCC`, the call in assay [1], in assay [2], in assay [3], in assay [4], in [5] and in [6] was inactive. For the same molecule, the outcome in assay [7] was inactive.
